KDM5B inh – Primary screen for KDM5B Histone Demethylases FDH-coupled qHTS; 220,000 compounds, 2.6% hits; AID 1347165, 2019; Lysine-specific demethylase 5B (Homo sapiens), Q9UGL1; KDM5B demethylase, FDH-coupled NADH fluorescence (FDH is formaldehyde dehydrogenase); Potency, µM (doses to about 57.7 µM), hits mostly inhibitors; active = well fitted inhibition curve with a large enough effect; also: 0% is about no effect; nearly all actives have a fitted effect of over 70% in size
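Inhibition is measured as reduced NADH fluorescence generation from FDH coupling to formaldehyde release. Truncated KDM5BΔAP at 200 nM final acts on H3K4me3 peptide (12.5 µM in substrate mix) in pH 7.5 HEPES buffer with Tween-20, 30 min, room temperature.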
Numbers without * were called inactive; ! = a repeat was not active. Shown is part of a subset that was picked to be rich in hits. Potency is read from the fitted curve at half-maximal effect.

`CC(=O)Nc1ccc(NC(=O)CCNS(=O)(=O)c2ccc3c(c2)CCN3C(=O)C2CC2)cc1` gave KDM5B inh inactive.
For COc1cccc(CN2Cc3nc(N(C)c4ccccc4)ccc3OCC2=O)c1 the results were KDM5B inh 31.6µM*.
`CC1=C(C(=O)OC(C)C)C(c2cccc(F)c2)N2C(CC(=O)NCc3ccco3)=CSC2=N1` (centres undefined) gave KDM5B inh inactive.
Screening COC1CCN(C(=O)Cc2c[nH]c3ncc(-c4ccccc4)cc23)CC1 returned KDM5B inh 39.8µM*.
`CCCN(CCC)C(=O)[C@@]12CCCC[C@H]1N(CCC(C)C)C(=O)CC2` gave KDM5B inh inactive.
COCCc1ccc(-c2csc(NC(=O)c3cc4cnn(C(C)C)c4nc3C)n2)cc1 was read as KDM5B inh inactive.
`Cc1cc(Cl)ccc1-c1cccc(CN)c1` gave KDM5B inh inactive.
Screening O=C(NCCc1csc(-c2cccnc2)n1)C1NCCc2[nH]cnc21 (centres undefined) returned KDM5B inh 12.6µM*.
O=C(CCc1ncc(-c2ccccc2F)o1)Nc1ccc(Cl)cc1F was read as KDM5B inh inactive.
Cc1ccc2c(c1)C(O)(CC(=O)c1ccccn1)C(=O)N2 (centres undefined) was read as KDM5B inh inactive.
CCN(CC)C(=O)c1cc(-c2ccc(Br)cc2)nc2ccccc12 was read as KDM5B inh inactive.
CCc1nc2c(c(-c3ccc(O)cc3)n1)CCN(Cc1ccsc1)CC2 was read as KDM5B inh inactive.
For O=C1CN(C(=O)Cc2c[nH]c3ncc(-c4ccccc4)cc23)CCN1 the results were KDM5B inh 39.8µM*.
CCCNC(=O)CNC(=O)C1=NN(C)C(=O)CC1 was read as KDM5B inh inactive.
For COCCNc1nc2c(S(=O)(=O)c3cc(C)ccc3C)nnn2c2ccccc12 the results were KDM5B inh 79.4µM*.
For Cc1cccc(CCNC(=O)c2ccc3c(Cl)c4c(nc3c2)CCCC4)c1 the results were KDM5B inh inactive.
COc1cccc(-c2noc(CC3CCN(C(=O)c4ccc(N(C)C)cc4)CC3)n2)c1 was read as KDM5B inh inactive.
Screening CN(C)C(=O)N1Cc2ccccc2OC2(CCN(C(=O)c3c[nH]c4ccccc34)CC2)C1 returned KDM5B inh inactive.
Screening CC(=O)Nc1cccc(-c2cc(C3=CCOCC3)c3cncn3c2)c1 returned KDM5B inh 39.8µM*.
`COC(=O)c1ccc(C(=O)N(C)Cc2ccsc2)s1` gave KDM5B inh inactive.
CCN1CCN(C(=O)c2ccc(-n3nc(C)c(-c4ccc(C)cc4)c3NC(C)=O)cc2)CC1 was read as KDM5B inh inactive.
Screening COc1ccc(NC(=O)N2CCCC(c3nc(C4CCOCC4)no3)C2)cc1 (centres undefined) returned KDM5B inh inactive.
COCc1ccc2c(c1)c(OC(C)(C)C(=O)NCC1CCOCC1)nn2Cc1cccnc1 was read as KDM5B inh inactive.
Screening CCOc1ccc(-c2cc3c(=O)n(CCNC(=O)c4cccc5[nH]ccc45)ccn3n2)cc1 returned KDM5B inh 28.2µM*.
Screening CCc1ccc(OC(=O)c2ccccc2C)c(Br)c1 returned KDM5B inh inactive.
For CCOc1ccc(NC(=O)NC2CCN(c3ncccn3)CC2)cc1 the results were KDM5B inh inactive.
Cc1ccsc1C(=O)N1CCCn2cc(-c3ccccc3)nc21 was read as KDM5B inh inactive.
Screening Cc1cc(S(=O)(=O)Nc2ccc(F)cc2)ccc1OCC(=O)NCc1ccc2c(c1)OCO2 returned KDM5B inh inactive.
Cc1nc(-c2cc3ccc(OC(=O)CC(C)C)cc3oc2=O)cs1 was read as KDM5B inh inactive.
C[S+](=O)([O-])NCCn1ccc2cc(OC3CCN(C(=O)C4CCCC4)CC3)cnc21 was read as KDM5B inh 35.5µM*.
Screening COC(=O)c1ccccc1NS(=O)(=O)c1c(C)nn(C)c1C returned KDM5B inh inactive.
`CCOc1ccccc1/C=C1/Cc2c(O)cccc2C1=O` gave KDM5B inh inactive.
Screening C#Cc1cccc(NC(=O)Cc2ccc(OC)cc2)c1 returned KDM5B inh inactive.
`COc1ccc2ccccc2c1CNC(=O)CC1C(=O)NCCN1CC(C)(C)C` (centres undefined) gave KDM5B inh inactive.
CC(C)CCN1CCC2(CC1)COc1ccccc1C(=O)N2 was read as KDM5B inh inactive.
`CC(CC(=O)O)NC(=O)OCc1ccccc1` (centres undefined) gave KDM5B inh inactive.
Screening Cc1ccc(-c2cn3c(n2)N(C(=O)c2cnn4cccnc24)CCC3)cc1 returned KDM5B inh inactive.
For O=C1CCN(S(=O)(=O)c2ccccc2)CCCN(C(=O)CC2CCCC2)CCN1 the results were KDM5B inh inactive.
CCc1ccc(NC(=O)N2CCC(CN3CCc4ccccc4C3)CC2)cc1 was read as KDM5B inh inactive.
`O=C(Oc1ccc2c(=O)c(-c3ccccc3)coc2c1)c1cccs1` gave KDM5B inh inactive.
Screening O=C(NCCc1nc(-c2cccnc2)n[nH]1)C1CCC(=O)N(C2CCCC2)C1 (centres undefined) returned KDM5B inh inactive.
For CCc1nc2nccc(-c3ccc(OC)cc3)n2n1 the results were KDM5B inh 22.4µM*.
For COCCCNc1ncnc2onc(-c3ccc(F)cc3)c12 the results were KDM5B inh inactive.
Screening CCCCn1nc(C(=O)N2CCCC2c2ccc3c(c2)OCCO3)c2ccccc2c1=O (centres undefined) returned KDM5B inh inactive.
CC(C)N1CC[C@@H]2[C@H]1C(=O)NC[C@H](CCC(=O)N1CCc3ccccc31)N2C was read as KDM5B inh inactive.
`COc1ccc2oc(=O)c(C(=O)NCCc3c(C)[nH]c4ccccc34)cc2c1` gave KDM5B inh inactive.
CCc1nc(-c2c3n(c(=O)n(CC(=O)Nc4ccc(Cl)cc4)c2=O)CCCC3)no1 was read as KDM5B inh inactive.
Screening O=C(CCc1nc2ccccc2s1)N[C@H](c1ccccn1)C1CC(O)C1 (some centres undefined) returned KDM5B inh inactive.
Screening CC(C(=O)NCc1cccs1)N(C)Cc1ccc(C(C)(C)C)cc1 (centres undefined) returned KDM5B inh inactive.
`Cc1cn2nc(C(=O)NCc3cccc(C(F)(F)F)c3)cc2c(=O)[nH]1` gave KDM5B inh inactive.
For CCOc1ccccc1C(=O)NC1CCN(c2cc(-c3ccc(Cl)cc3)[nH]n2)CC1 the results were KDM5B inh inactive.
CN(C1CCCCC1)S(=O)(=O)N1CCN(C(=O)Cc2ccc(Cl)cc2Cl)CC1 was read as KDM5B inh inactive.
Screening CC(C)NC(=O)CC1Sc2ncccc2N(C)C1=O (centres undefined) returned KDM5B inh inactive.
Screening COc1cccc(C(=O)NCCn2ccn3nc(-c4ccc(C)c(C)c4)cc3c2=O)c1 returned KDM5B inh inactive.
COc1ccc(NC(=O)N2CCc3nnc(C4CC4)n3CC2)cc1 was read as KDM5B inh inactive.
`COC[C@@H]1[C@H](NC(=O)CN2CCN(c3cccc(C)c3)CC2)[C@@H]2CCO[C@H]12` gave KDM5B inh inactive.
`Cn1nc(C(=O)OCC(=O)N2c3ccccc3NC(=O)C2(C)C)c2ccccc2c1=O` gave KDM5B inh inactive.
Screening CCc1noc(-c2ccn3c(CNC(=O)c4ccccn4)nnc3c2)n1 returned KDM5B inh inactive.
Screening Cc1nn2c(c1-c1ccccc1N1CCCC1)N(C(=O)COc1ccccc1)CCC2 returned KDM5B inh 20µM*.

Screening results deposited in PubChem BioAssay by National Center for Advancing Translational Sciences (NCATS).
